{"source": "PubChem BioAssay (NCATS)", "note": "Results filed as inconclusive are left out. Where a call stands in place of a potency, no number is given. The source made the active and inactive calls. Calls come from the whole dose curve; as a rule, active = well fitted inhibition curve with a large enough effect; inconclusive = small, poorly fitted or top-dose-only effect; inactive = no such curve, though single readings can be large or run the other way."}
{"experiment": "qHTS assay for measurement of the activity of small molecule inhibitors on Zika virus induced Caspase-3 activity in human iPSC derived neural progenitor cells (hNPCs) (AID 1224857); note: nearly all actives have a fitted effect of over 65% in size", "settings": "hNPCs ZIKV-induced caspase-3/7, Caspase-Glo luminescence, 6 h; series mostly up to 45.7 µM", "source_text": "National Center for Advancing Translational Sciences [NCATS]\nJohns Hopkins University School of Medicine\nIncrease in the Caspase-3 activity indicates an activation of apoptosis cell death pathway caused by Zika virus infection in certain types of neuronal cells including human neural progenitor cells (hNPCs), astrocytes, and astrocytoma cell line (SNB-19). This cell-based caspase-3 activity assay measures the increased caspase-3 activity in the human iPSC derived neural progenitor cells (hNPCs) after a 6-hour Zika virus infection with a luminescence readout. A decrease in the luminescence signal in this assay by small molecule treatment indicates an inhibitory effect of that small molecule on the Zika virus induced caspase-3 activity that may correlate with its effect on reduction of Zika virus caused cell death.\nThe medium for hNPCs consists of DMEM/F12, N2 supplement (ThermoFisher, Cat.# 17502048), NEAA (ThermoFisher, Cat. # 11140050), 2 ug/ml heparin, 2 uM cyclopamine, and B27 (ThermoFisher, Cat. # 17504044). A Caspase-Glo 3/7 assay kit (catalog number G8092; Promega, Madison, WI) was used to detect caspase-3 activity induced by Zika virus infection in human cells. The reagent mixture was reconstituted as described in the protocol from the manufacturer. Polystyrene tissue culture treated and PDL coated white plates were obtained from Greiner Bio-One (Monroe, NC). Cells were seeded in 384- or 1536-well assay plates and cultured at 37 C with 5% CO2 for 16 to 20 hours. The typical cell seeding density in the 1536-well plate assay is 350 cells/well in 3 ul medium for hNPCs in tissue culture treated plates. Compounds were added to cells and incubated for one hour before addition of ZIKV solution to cells (2 FFU/cell). After incubation at 37 C with 5% CO2 for 6 hours, the reagent mixture of Caspase-Glo 3/7 assay kit was added to each well, followed by incubation at room temperature for 30 minutes. The luminescence intensity of the assay plates was measured using a ViewLux plate reader (PerkinElmer). Data were normalized by using the cell-containing wells without ZIKV as a negative control (0% induction of caspase 3/7 activity) and wells containing ZIKV infected cells (Caspase-3 activity induced) as a positive control (100% induction of caspase 3 activity). The percentage inhibitions of the increased Caspase-3 activity by small molecule inhibitors were then calculated."}
{"smiles": "O=C1OC2(c3ccccc31)c1cc(I)c(O)c(I)c1Oc1c2cc(I)c(O)c1I", "Potency": "inactive"}
{"smiles": "CCC(C(=O)OCCN1CCOC(c2ccccc2)C1C)c1ccccc1", "note": "(stereo not given)", "Potency": "inactive"}
{"smiles": "COc1ccc2cc(C=O)ccc2c1", "Potency": "inactive"}
{"smiles": "Cn1c(=O)c2c(ncn2CC(=O)O)n(C)c1=O", "Potency": "inactive"}
{"smiles": "COc1cc2c(cc1OC)CN(C(=O)[C@H](C)N[C@@H](CCc1ccccc1)C(=O)O)[C@H](C(=O)O)C2", "Potency": "inactive"}
{"smiles": "N#CSCC(=O)O", "Potency": "inactive"}
{"smiles": "OCc1cccnc1", "Potency": "inactive"}
{"smiles": "CC(C)N(CCC(=O)c1ccc2ccccc2c1)Cc1ccccc1", "Potency": "inactive"}
{"smiles": "CO[C@@]1(NC(=O)CSC[C@@H](N)C(=O)O)C(=O)N2C(C(=O)O)=C(CSc3nnnn3C)CS[C@@H]21", "Potency": "inactive"}
{"smiles": "CCOc1c(N2CCOCC2)cnn(C)c1=O", "Potency": "inactive"}
{"smiles": "Cc1nc2n(c(=O)c1CCN1CCC(C(=O)c3ccc(F)cc3)CC1)CCS2", "Potency": "inactive"}
{"smiles": "CCCC(=O)O[C@]1(C(=O)CCl)[C@@H](C)C[C@H]2[C@@H]3CCC4=CC(=O)C=C[C@]4(C)[C@@]3(F)C(=O)C[C@@]21C", "Potency": "inactive"}
{"smiles": "NS(=O)(=O)c1ccc(N2CCCCS2(=O)=O)cc1", "Potency": "inactive"}
{"smiles": "CCOc1ccccc1OCC1CNCCO1", "note": "(stereo not given)", "Potency": "inactive"}
{"smiles": "CC1(C)OC(=O)Nc2ccc(Br)cc21", "Potency": "inactive"}
{"smiles": "O=C(O)c1cn(C2CC2)c2cc(Cl)c(F)cc2c1=O", "Potency": "inactive"}
{"smiles": "Cc1cc(C(C)(C)C)c(O)c(C(C)(C)C)c1", "Potency": "inactive"}
{"smiles": "O=C(O)[C@@H](O)[C@H](O)[C@H](O)[C@@H](O)C(=O)O", "Potency": "inactive"}
{"smiles": "CSc1ccc(/C=C2/C(C)=C(CC(=O)O)c3cc(F)ccc32)cc1", "Potency": "inactive"}
{"smiles": "C=CCNc1nc(NCC=C)nc(N2CCN(C(c3ccc(F)cc3)c3ccc(F)cc3)CC2)n1", "Potency": "inactive"}
{"smiles": "NC(=O)NC1N=C([O][Al])NC1=O", "note": "(stereo not given)", "Potency": "inactive"}
{"smiles": "CCOC(=O)c1ccc(NC(=O)CN2CCCCC2)cc1", "Potency": "inactive"}
{"smiles": "COc1ccc([C@@H]2Sc3ccccc3NC(=O)[C@@H]2O)cc1", "Potency": "inactive"}
{"smiles": "CC(C)=CCC/C(C)=C/CC/C(C)=C/CCC(=O)OC/C=C(\\C)CCC=C(C)C", "Potency": "inactive"}
{"smiles": "Cc1ccccc1N1CCN(CCc2nnc3n2CCCC3)CC1", "Potency": "inactive"}
{"smiles": "Nc1nc(=O)n([C@@H]2O[C@H](CO)[C@@H](O)[C@@H]2F)cc1I", "Potency": "inactive"}
{"smiles": "COC(=O)/C=C\\C(=O)OC", "Potency": "inactive"}
{"smiles": "OC1(c2ccc(Cl)c(C(F)(F)F)c2)CCN(CCCC(c2ccc(F)cc2)c2ccc(F)cc2)CC1", "Potency": "inactive"}
{"smiles": "Cc1ccc(C(=O)Oc2ccc(C(O)CNC(C)(C)C)cc2OC(=O)c2ccc(C)cc2)cc1", "note": "(stereo not given)", "Potency": "inactive"}
{"smiles": "O=c1[nH]sc2cc(Cl)ccc12", "Potency": "inactive"}
{"smiles": "Nc1ccc([N+](=O)[O-])c(C(F)(F)F)c1", "Potency": "inactive"}
{"smiles": "Oc1cccc2[nH]ccc12", "Potency": "inactive"}
{"smiles": "CCCCCCCC(=O)[O-].CCCCCCCC(=O)[O-].[Zn+2]", "Potency": "inactive"}
{"smiles": "NC(=O)COCCN1CCN(C(c2ccccc2)c2ccc(Cl)cc2)CC1", "note": "(stereo not given)", "Potency": "inactive"}
{"smiles": "O=C1CC[C@H](C(=O)N2CCCCC2)N1", "Potency": "inactive"}
{"smiles": "CCOC(=O)C(O)c1ccccc1", "note": "(stereo not given)", "Potency": "inactive"}
{"smiles": "CC(C(=O)O)c1ccc(/C=C2\\CCCCC2=O)cc1", "note": "(stereo not given)", "Potency": "inactive"}
{"smiles": "C/C(=N/NC(=O)c1ccncc1)C(=O)O", "Potency": "inactive"}
{"smiles": "CCc1cc2cc(OC)c(OC)cc2c(Cc2ccccc2)n1", "Potency": "inactive"}
{"smiles": "O=C(c1cc(O)c(O)c(O)c1)c1ccc(O)c(O)c1O", "Potency": "inactive"}
